# Test results taken from article PMC5540273 (PLoS ONE, 2017).
# Legend:
# Conditions in all cases: concentration: 1 μM, replicates: in singlicate; n = 1
# [1] = system: TLK2
# [2] = system: TNIK
# [3] = system: TNK1
# [4] = system: TNK2
# [5] = system: TNNI3K
# [6] = system: T1, TRKA
# T1 construct: gene NTRK1
# [7] = system: TRKB
# [8] = system: T2, TRKC
# T2 construct: gene NTRK3
# [9] = system: TRPM6
# [10] = system: TSSK1B
# [11] = system: TSSK3
# [12] = system: TTK
# [13] = system: TXK
# [14] = system: TYK2(JH1domain-catalytic)
# [15] = system: TYK2(JH2domain-pseudokinase)
# [16] = system: TYRO3
# [17] = system: ULK1
# [18] = system: ULK2
# [19] = system: ULK3
# [20] = system: T3, VEGFR2
# T3 construct: gene KDR
# 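Note: KINOMEscan kinase panel screen.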
smiles,measurement,setting,value
Cn1ccc2ncnc(Oc3ccc(NC(=O)Nc4ccncc4)c(Cl)c3)c21,%Inh,[1],0%
same,%Inh,[2],0%
same,%Inh,[3],0%
same,%Inh,[4],0%
same,%Inh,[5],0%
same,%Inh,[6],0%
same,%Inh,[7],0%
same,%Inh,[8],0%
same,%Inh,[9],0%
same,%Inh,[10],0%
same,%Inh,[11],0%
same,%Inh,[12],0%
same,%Inh,[13],0%
same,%Inh,[14],3%
same,%Inh,[15],5%
same,%Inh,[16],0%
same,%Inh,[17],0%
same,%Inh,[18],10%
same,%Inh,[19],0%
same,%Inh,[20],1%
COCCNC(=O)c1ccc(-c2cc(C(=O)NC3CC3)cc(F)c2C)cc1 [GW868318],%Inh,[1],0%
same,%Inh,[2],0%
same,%Inh,[3],40%
same,%Inh,[4],16%
same,%Inh,[5],11%
same,%Inh,[6],27%
same,%Inh,[7],43%
same,%Inh,[8],30%
same,%Inh,[9],20%
same,%Inh,[10],0%
same,%Inh,[11],24%
same,%Inh,[12],0%
same,%Inh,[13],18%
same,%Inh,[14],9%
same,%Inh,[15],33%
same,%Inh,[16],21%
same,%Inh,[17],46%
same,%Inh,[18],37%
same,%Inh,[19],47%
same,%Inh,[20],16%
Fc1ccc(-c2nn3c(OCC(F)(F)F)cccc3c2-c2ccncc2)cc1 [GW514784],%Inh,[1],0%
same,%Inh,[2],29%
same,%Inh,[3],0%
same,%Inh,[4],18%
same,%Inh,[5],0%
same,%Inh,[6],15%
same,%Inh,[7],37%
same,%Inh,[8],25%
same,%Inh,[9],0%
same,%Inh,[10],0%
same,%Inh,[11],5%
same,%Inh,[12],0%
same,%Inh,[13],18%
same,%Inh,[14],10%
same,%Inh,[15],36%
same,%Inh,[16],0%
same,%Inh,[17],8%
same,%Inh,[18],0%
same,%Inh,[19],9%
same,%Inh,[20],0%
CC(C)Oc1ccc2c(-c3ccnc(Nc4ccc(N5CCN(C)CC5)cc4)n3)cnn2n1 [GW696155],%Inh,[1],95.1%
same,%Inh,[2],32%
same,%Inh,[3],60%
same,%Inh,[4],46%
same,%Inh,[5],9%
same,%Inh,[6],54%
same,%Inh,[7],39%
same,%Inh,[8],42%
same,%Inh,[9],43%
same,%Inh,[10],79%
same,%Inh,[11],96%
same,%Inh,[12],89%
same,%Inh,[13],13%
same,%Inh,[14],98%
same,%Inh,[15],99.4%
same,%Inh,[16],0%
same,%Inh,[17],99.9%
same,%Inh,[18],99.8%
same,%Inh,[19],100%
same,%Inh,[20],60%
Cc1c(Cn2c(C)nn3c(=O)cc(N4CCOC(C)C4)nc23)cccc1C(F)(F)F (centres unmarked) [GSK2344444],%Inh,[1],0%
same,%Inh,[2],0%
same,%Inh,[3],9%
same,%Inh,[4],7%
same,%Inh,[5],0%
same,%Inh,[6],0%
same,%Inh,[7],0%
same,%Inh,[8],0%
same,%Inh,[9],6%
same,%Inh,[10],17%
same,%Inh,[11],0%
same,%Inh,[12],6%
same,%Inh,[13],0%
same,%Inh,[14],13%
same,%Inh,[15],0%
same,%Inh,[16],0%
same,%Inh,[17],34%
same,%Inh,[18],0%
same,%Inh,[19],15%
same,%Inh,[20],0%
Cc1cn2c(=O)cc(N3CCOCC3)nc2n1Cc1cccc(Cl)c1Cl [GSK2334006],%Inh,[1],0%
same,%Inh,[2],0%
same,%Inh,[3],0%
same,%Inh,[4],12%
same,%Inh,[5],0%
same,%Inh,[6],17%
same,%Inh,[7],0%
same,%Inh,[8],0%
same,%Inh,[9],0%
same,%Inh,[10],29%
same,%Inh,[11],29%
same,%Inh,[12],0%
same,%Inh,[13],8%
same,%Inh,[14],19%
same,%Inh,[15],18%
same,%Inh,[16],7%
same,%Inh,[17],0%
same,%Inh,[18],0%
same,%Inh,[19],7%
same,%Inh,[20],8%
O=c1cc(N2CCOCC2)nc2n(Cc3cccc(C(F)(F)F)c3)ccn12 [GSK2297543],%Inh,[1],3%
same,%Inh,[2],0%
same,%Inh,[3],0%
same,%Inh,[4],11%
same,%Inh,[5],6%
same,%Inh,[6],20%
same,%Inh,[7],0%
same,%Inh,[8],0%
same,%Inh,[9],0%
same,%Inh,[10],16%
same,%Inh,[11],15%
same,%Inh,[12],12%
same,%Inh,[13],0%
same,%Inh,[14],0%
same,%Inh,[15],0%
same,%Inh,[16],0%
same,%Inh,[17],0%
same,%Inh,[18],0%
same,%Inh,[19],9%
same,%Inh,[20],13%
Fc1ccc(-c2ncn(CCCN3CCOCC3)c2-c2cccnc2)cc1 [SB-211743],%Inh,[1],0%
same,%Inh,[2],13%
same,%Inh,[3],14%
same,%Inh,[4],0%
same,%Inh,[5],0%
same,%Inh,[6],0%
same,%Inh,[7],0%
same,%Inh,[8],0%
same,%Inh,[9],3%
same,%Inh,[10],0%
same,%Inh,[11],0%
same,%Inh,[12],15%
same,%Inh,[13],0%
same,%Inh,[14],0%
same,%Inh,[15],7%
same,%Inh,[16],0%
same,%Inh,[17],4%
same,%Inh,[18],2%
same,%Inh,[19],18%
same,%Inh,[20],0%
CC(=O)Nc1ccc(COc2ccc(Nc3ccnc4cc(-c5ccccn5)ccc34)cc2)cc1.Cl [GW440148],%Inh,[1],25%
same,%Inh,[2],0%
same,%Inh,[3],6%
same,%Inh,[4],37%
same,%Inh,[5],2%
same,%Inh,[6],14%
same,%Inh,[7],11%
same,%Inh,[8],25%
same,%Inh,[9],42%
same,%Inh,[10],1%
same,%Inh,[11],12%
same,%Inh,[12],0%
same,%Inh,[13],3%
same,%Inh,[14],20%
same,%Inh,[15],5%
same,%Inh,[16],0%
same,%Inh,[17],0%
same,%Inh,[18],0%
same,%Inh,[19],3%
same,%Inh,[20],99.6%
Cc1ccc(C(=O)NCC(N)=O)cc1-n1c(C)cc(OCc2ccc(F)cc2F)c(Br)c1=O,%Inh,[1],0%
same,%Inh,[2],0%
same,%Inh,[3],0%
same,%Inh,[4],15%
same,%Inh,[5],14%
same,%Inh,[6],0%
same,%Inh,[7],0%
same,%Inh,[8],0%
same,%Inh,[9],0%
same,%Inh,[10],26%
same,%Inh,[11],0%
same,%Inh,[12],35%
same,%Inh,[13],21%
same,%Inh,[14],0%
same,%Inh,[15],0%
same,%Inh,[16],3%
same,%Inh,[17],0%
same,%Inh,[18],0%
same,%Inh,[19],2%
same,%Inh,[20],0%
